About 79,000 compounds went through this panel and 15% of them were active in at least one assay; those are over-represented in the sample as a whole. The source made the active and inactive calls. No stated cut-off is given here; in the data, active means growth inhibition above about 70%; inactive means the rest.

The nature of the first assay: NCI Yeast Anticancer Drug Screen. Data for the rad50 strain (AID 155).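 Further: 0% = growth of vehicle-only cultures of the same strain.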 The following applies: S. cerevisiae rad50 strain growth inhibition; at 33.0 µM; stronger effect = higher value. The procedure, abridged: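 Readout: growth inhibition relative to vehicle-treated cultures. Compound exposure was carried out in a genetically defined yeast strain deficient in DNA damage repair.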
In the case of `CCCc1cc(C(=O)OCC)cc(CCC)c1O`, the growth inhibition is 0% (inactive).

Regarding `CC(C)[N+]([O-])(CCCNc1c2ccccc2nc2cccc([N+](=O)[O-])c12)C(C)C`, the growth inhibition was 93% (active).

In the case of `COc1cc2c3c(cccc3c1)C(=O)N(CCN(C)C)C2=O`, the growth inhibition is 61% (inactive).

Turning to `NC(=O)NN=C(CS)CS`, the growth inhibition was 44% (inactive).

On to `Cc1ccc(NC(=O)/C(Cl)=C(\Cl)C(=O)O)cc1C`, for which the growth inhibition is 99% (active).

For `CCN(CC)CC[n+]1ccc2c(C)c3[nH]c4ccc(O)cc4c3c(C)c2c1`, the growth inhibition was 89% (active).

As to `CC(CC(C)(C)[N+](C)(C)C)[N+](C)(C)C` (stereo not drawn), the growth inhibition was 2% (inactive).

For `COc1ccc(OC)c2cc3ccccc3cc12`, the growth inhibition was 17% (inactive).

For the molecule `Nc1ncncc1C(C1=C(O)COC1=O)C1=C(O)COC1=O`, the growth inhibition was 0% (inactive).

`CSC1=NNC(SC)=NN1`: the growth inhibition is 66% (inactive).

With `Cc1c(Cl)ccc2c1S(=O)(=O)c1cccc(Cl)c1-2`, the growth inhibition was -17% (inactive).

For the molecule `[O-][n+]1c2ccc(O)cc2nc2ccc(Cl)cc21`, the growth inhibition is 81% (active).

In the case of `COc1ccc2ccc3ccccc3c2c1C=O`, the growth inhibition is 6% (inactive).

For `Nc1ccc2c(c1)C(=O)c1cccc(N)c1C2=O`, the growth inhibition was 95% (active).

As to `O=C(c1ccc(Cl)cc1Cl)C(Cl)Cl`, the growth inhibition was 79% (active).

`COc1cc(C(=O)/C=C/c2ccccc2O)ccc1O`: the growth inhibition is 98% (active).

Take `O=Cc1cccc2ccc3ccccc3c12`: the growth inhibition is 94% (active).

Regarding `O=C(Nc1ccc(Cl)cc1)OCC#CCCl`, the growth inhibition is 15% (inactive).

As to `Cn1ccnc1Oc1ccc(Cl)cc1`, the growth inhibition was 76% (active).

Consider `c1ccc2c(c1)C(=NCCCN1CCCCCC1)c1cccn1-2`, for which the growth inhibition was -6% (inactive).

With `C/C(=N\O)C1CC2C=C(C#N)C1N(Cc1ccccc1)C2` (stereo not drawn), the growth inhibition is 0% (inactive).

With `O=[N+]([O-])C(=C(Sc1ccccc1)Sc1ccccc1)C(Cl)=C(Cl)Cl`, the growth inhibition is 46% (inactive).

As for `CCCCCCCCCC/C=C\C(=O)O`, the growth inhibition was 8% (inactive).

As to `COc1ccc(N=C2C(=O)Nc3ccc(Br)cc32)cc1`, the growth inhibition was -11% (inactive).

With `COc1ccccc1C(=O)OCC1CCCN2CCCCC12` (stereo not drawn), the growth inhibition is 97% (active).

On to `CC(C)(Br)C(=O)/C=C/c1ccc(Cl)c(Cl)c1`, for which the growth inhibition was 4% (inactive).

With `Nc1ccccc1CC(O)C(=O)O` (stereo not drawn), the growth inhibition is 85% (active).

As to `CC(=O)N/N=C/C(C)(C)C(C)(C)/C=N/NC(C)=O`, the growth inhibition was 38% (inactive).

For the molecule `CN(C)c1nc2sc3c(c2c(=O)o1)CCCC3`, the growth inhibition was 29% (inactive).

With `CC(C)OC(=O)Oc1ccccc1OC(=O)OC(C)C`, the growth inhibition was -1% (inactive).

As to `Cc1ccc(N)c(S)c1`, the growth inhibition is 91% (active).

Regarding `O=C(O)c1ccccc1NC(=S)c1ccccc1`, the growth inhibition was -11% (inactive).

Take `COC(=O)c1ccc(NCC2=CC(=O)C=CC2=O)cc1O`: the growth inhibition was 95% (active).

In the case of `NC(N)=N/N=C\c1c2ccccc2cc2ccccc12`, the growth inhibition was 36% (inactive).

Consider `COC(=O)CSSCc1ccc([N+](=O)[O-])cc1`, for which the growth inhibition was 85% (active).

As to `CCS(=O)(=O)c1ccc(/C=C/C=N/NC(=S)NCC(C)C)cc1`, the growth inhibition was 10% (inactive).

Take `N#CC(C(=O)Nc1ccccc1)C1=C(Cl)C(=O)c2ccccc2C1=O` (stereo not drawn): the growth inhibition is 97% (active).

`C[C@H](CCC(=O)NN)[C@H]1CC[C@H]2[C@@H]3CC[C@@H]4C[C@H](O)CC[C@]4(C)[C@H]3CC[C@]12C`: the growth inhibition is -1% (inactive).

Turning to `CC[n+]1ccc2c(C)c3[nH]c4ccc(O)cc4c3c(C)c2c1`, the growth inhibition is 86% (active).

The assay is the same for the next values; noted with them: S. cerevisiae rad50 strain growth inhibition; at 50.0 µM (retest, dose inferred, filed as 5.0); stronger effect = higher value.
Turning to `CCCc1cc(C(=O)OCC)cc(CCC)c1O`, the growth inhibition was 3% (inactive).

For the molecule `CC(C)[N+]([O-])(CCCNc1c2ccccc2nc2cccc([N+](=O)[O-])c12)C(C)C`, the growth inhibition was 97% (active).

Take `COc1cc2c3c(cccc3c1)C(=O)N(CCN(C)C)C2=O`: the growth inhibition was 77% (active).

Take `NC(=O)NN=C(CS)CS`: the growth inhibition is 57% (inactive).

On to `Cc1ccc(NC(=O)/C(Cl)=C(\Cl)C(=O)O)cc1C`, for which the growth inhibition was 99% (active).

As for `CCN(CC)CC[n+]1ccc2c(C)c3[nH]c4ccc(O)cc4c3c(C)c2c1`, the growth inhibition was 87% (active).

Take `CC(CC(C)(C)[N+](C)(C)C)[N+](C)(C)C` (stereo not drawn): the growth inhibition was 95% (active).

Turning to `COc1ccc(OC)c2cc3ccccc3cc12`, the growth inhibition was 81% (active).

For the molecule `Nc1ncncc1C(C1=C(O)COC1=O)C1=C(O)COC1=O`, the growth inhibition is 15% (inactive).

Consider `CSC1=NNC(SC)=NN1`, for which the growth inhibition is 41% (inactive).

As for `Cc1c(Cl)ccc2c1S(=O)(=O)c1cccc(Cl)c1-2`, the growth inhibition is 100% (active).

For `[O-][n+]1c2ccc(O)cc2nc2ccc(Cl)cc21`, the growth inhibition was 17% (inactive).

For the molecule `COc1ccc2ccc3ccccc3c2c1C=O`, the growth inhibition was 64% (inactive).

Turning to `Nc1ccc2c(c1)C(=O)c1cccc(N)c1C2=O`, the growth inhibition is 93% (active).

Consider `O=C(c1ccc(Cl)cc1Cl)C(Cl)Cl`, for which the growth inhibition is 84% (active).

With `COc1cc(C(=O)/C=C/c2ccccc2O)ccc1O`, the growth inhibition was 98% (active).

For the molecule `O=Cc1cccc2ccc3ccccc3c12`, the growth inhibition is 89% (active).

For the molecule `O=C(Nc1ccc(Cl)cc1)OCC#CCCl`, the growth inhibition is 7% (inactive).

As to `Cn1ccnc1Oc1ccc(Cl)cc1`, the growth inhibition is 83% (active).

Take `c1ccc2c(c1)C(=NCCCN1CCCCCC1)c1cccn1-2`: the growth inhibition is -6% (inactive).

Turning to `C/C(=N\O)C1CC2C=C(C#N)C1N(Cc1ccccc1)C2` (stereo not drawn), the growth inhibition was -1% (inactive).

With `O=[N+]([O-])C(=C(Sc1ccccc1)Sc1ccccc1)C(Cl)=C(Cl)Cl`, the growth inhibition is 53% (inactive).

For `CCCCCCCCCC/C=C\C(=O)O`, the growth inhibition was 68% (inactive).

As to `COc1ccc(N=C2C(=O)Nc3ccc(Br)cc32)cc1`, the growth inhibition was 61% (inactive).

For `COc1ccccc1C(=O)OCC1CCCN2CCCCC12` (stereo not drawn), the growth inhibition was 99% (active).

`CC(C)(Br)C(=O)/C=C/c1ccc(Cl)c(Cl)c1`: the growth inhibition is 64% (inactive).

In the case of `Nc1ccccc1CC(O)C(=O)O` (stereo not drawn), the growth inhibition is 94% (active).

Turning to `CC(=O)N/N=C/C(C)(C)C(C)(C)/C=N/NC(C)=O`, the growth inhibition is 51% (inactive).

As for `CN(C)c1nc2sc3c(c2c(=O)o1)CCCC3`, the growth inhibition was 43% (inactive).

With `CC(C)OC(=O)Oc1ccccc1OC(=O)OC(C)C`, the growth inhibition is 3% (inactive).

For the molecule `Cc1ccc(N)c(S)c1`, the growth inhibition was 77% (active).

Turning to `O=C(O)c1ccccc1NC(=S)c1ccccc1`, the growth inhibition is 97% (active).

`COC(=O)c1ccc(NCC2=CC(=O)C=CC2=O)cc1O`: the growth inhibition is 96% (active).

For the molecule `NC(N)=N/N=C\c1c2ccccc2cc2ccccc12`, the growth inhibition is 66% (inactive).

Consider `COC(=O)CSSCc1ccc([N+](=O)[O-])cc1`, for which the growth inhibition is 97% (active).

As for `CCS(=O)(=O)c1ccc(/C=C/C=N/NC(=S)NCC(C)C)cc1`, the growth inhibition was -7% (inactive).

Turning to `N#CC(C(=O)Nc1ccccc1)C1=C(Cl)C(=O)c2ccccc2C1=O` (stereo not drawn), the growth inhibition was 98% (active).

For `C[C@H](CCC(=O)NN)[C@H]1CC[C@H]2[C@@H]3CC[C@@H]4C[C@H](O)CC[C@]4(C)[C@H]3CC[C@]12C`, the growth inhibition is 45% (inactive).

With `CC[n+]1ccc2c(C)c3[nH]c4ccc(O)cc4c3c(C)c2c1`, the growth inhibition is 92% (active).

(Values after PubChem BioAssay (NCI).)
